Assay outcomes deposited in PubChem by National Center for Advancing Translational Sciences (NCATS).
MCF10A rereplic = inducers of DNA re-replication in MCF 10A breast cells; MCF 10A DNA re-replication, Hoechst nuclear intensity, 48 h; Potency, µM (highest dose often 46.1 µM), actives largely listed as activators; actives 2.9% (n = 350,000); AID 624296; also: nearly all actives have a fitted effect of over 50% in size
KB-3-1 cytotox = kills parental KB-3-1 adenocarcinoma cells; actives 1.4% (n = 400,000); Potency, µM (titrated, usually from 46.1 µM), actives largely listed as cytotoxic; KB-3-1 viability, CellTiter-Glo ATP luminescence, 72 h; also: nearly all actives have a fitted effect of over 60% in size
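Cytotoxicity in the drug-sensitive parental line KB-3-1 was scored as loss of CellTiter-Glo luminescence following 72 h incubation with compound. Values come from curve fitting of normalized concentration-response data.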
SW480 rereplic = induces DNA re-replication in SW480 colon adenocarcinoma cells; SW480 DNA re-replication, Hoechst DNA content imaging, 48 h; Potency, µM (titrated, usually from 46.1 µM), actives largely listed as activators; actives 1.8% (n = 340,000); also: nearly all actives have a fitted effect of over 55% in size
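Hoechst fluorescence of nuclei (405 nm excitation, 500-530 nm emission) measured by plate-scanning imager after 48 hr compound exposure at 37 C; re-replication scored as increased number of nuclei with elevated intensity.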
HT1080-NT tox = kills 2HG-producing HT-1080-NT fibrosarcoma cells. HT-1080-NT fibrosarcoma viability, CellTiter-Glo ATP luminescence, 48 h. Potency, µM (top dose mostly 46.1 µM), hits mostly cytotoxic. actives 1.6% (n = 360,000);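 also: NT is the 2HG producing partner of a matched IDH1 knockdown line; nearly all actives have a fitted effect of over 55% in size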
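HT-1080-NT; 750 cells/well; 5% FBS RPMI; 48 h compound, 37 degrees C; CellTiter-Glo luminescence; curve fitting and curve-class assignment.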
KB-V1 MDR tox = kills drug-selected multidrug resistant KB-V1 cells. Potency, µM (highest dose often 46.1 µM), actives largely listed as cytotoxic. actives 3.4% (n = 400,000). KB-V1 MDR cells viability, CellTiter-Glo, 72 h; also: nearly all actives have a fitted effect of over 60% in size
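Readout: CellTiter-Glo luminescence, 10 min after addition. Cells: KB-V1 MDR subline, 72 h at 37 degrees C with compound. Analysis: corrected, normalized data fitted to concentration-effect curves.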
HT1080 IDH1KD tx = kills HT-1080 cells with IDH1 knockdown | actives 2% (n = 360,000) | Potency, µM (titrated, usually from 46.1 µM), usual class: cytotoxic | AID 686971 | HT-1080 IDH1 knockdown viability, ATP luminescence, 48 h
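CellTiter-Glo luminescence after 48 h compound exposure at 37 degrees C of IDH1-knockdown HT-1080 cells in 5% FBS RPMI. %Activity scaled between DMSO wells and cell-free media wells, with curves fitted and assigned curve classes.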
A number is an active result; – = inactive; ? = inconclusive; · = no result shown; [ ] = remark or other dose. An excerpt weighted towards active compounds, which were near 8% of everything screened. Calls follow the shape of the dose curve; as a rule, active = well fitted curve in the direction sought with a large enough effect; inconclusive = small, poorly fitted or top-dose-only effect, or another doubt; inactive = no such curve, though single readings can be large; an effect the other way counts as inactive or inconclusive.

SMILES	MCF10A rereplic	KB-3-1 cytotox	SW480 rereplic	HT1080-NT tox	KB-V1 MDR tox	HT1080 IDH1KD tx
CC(=O)N(C)c1cc([N+](=O)[O-])ccc1OCc1ccccc1	–	–	–	–	21µM	–
CCOC(=O)c1cnc(SCC(=O)Nc2ccc(N3CCOCC3)c(Cl)c2)nc1N	–	–	–	–	–	–
CCCCOc1ccc(C(=O)NCC(=O)NCc2ccccn2)cc1	–	0.517µM	?	–	?	–
Cc1cccc(Cn2c(SCCN3CCOCC3)nc3c2c(=O)n(C)c(=O)n3C)c1	–	–	–	–	–	–
Cc1occc1-c1nnc(SCC(=O)Nc2nc(C(C)(C)C)cs2)o1	15µM	–	?	?	?	?
Cc1ccc(-c2nc(CS(=O)CC(=O)NC3CC3)c(C)o2)cc1 (configuration not stated)	21µM	–	–	–	–	–
Cc1ccccc1Oc1nc(-c2ccccn2)nc2ccccc12	–	–	–	?	9.2µM	–
COc1ccc(/C=C/c2nc(-c3ccccc3O)n(-c3ccccc3)n2)cc1	–	–	?	–	16.4µM	–
CCOC(=O)c1c(C)[nH]c(C(=O)COC(=O)C2(C)CC2(Cl)Cl)c1C (configuration not stated)	–	–	–	–	13µM	?
Cn1c2ccccc2c2cc(C(=O)NNC(=O)CCl)sc21	21µM	?	?	?	?	21µM
COCc1cc(C)nc(SCC(=O)Nc2nc(C)cs2)c1C#N	16µM	?	?	?	–	–
CC(=O)OCCNc1cc(Sc2nc3ccccc3[nH]2)c2nonc2c1[N+](=O)[O-]	?	?	?	–	–	18µM
COc1cc(/C=C/c2nnc3c4ccccc4ncn23)cc(OC)c1OC	?	–	–	?	–	?
CS(=O)(=O)Nc1cccc(-c2cc(NC=O)c3ncc(-c4ccc(F)cc4)n3c2)c1	·	–	·	11.6µM	?	8.2µM
CCCCn1nnc(NC(=O)c2ccc(-c3ccccc3[N+](=O)[O-])o2)n1	–	–	–	–	–	–
Nc1c(C(=O)NCc2ccc(F)cc2)c2nc3ccccc3nc2n1CCCN1CCOCC1	?	?	3.66µM	?	?	?
Cc1noc(/C=C/N(C)C)c1S(=O)(=O)N1CCCC(C(=O)Nc2ccccc2F)C1 (configuration not stated)	23.1µM	–	?	–	–	–
CCOC(=O)c1cc(NC(=O)C2C3C=CC(O3)C2C(=O)O)cc(C(=O)OCC)c1 (configuration not stated)	–	–	–	–	–	–
COc1cc2c(cc1NCc1ccccn1)oc1ccccc12	23.1µM	–	–	–	–	–
O=C(COc1ccc(Cl)cc1Cl)NNC(=S)Nc1ccc(F)cc1	–	–	–	–	20.6µM	–
CCCn1nc(C(=O)NC2CCCC2)c2ccccc2c1=O	–	–	–	–	–	–
COc1ccc(/C=N/Nc2nnc(-c3ccccc3)c(=O)[nH]2)cc1	?	5.17µM	–	13µM	13µM	13µM
O=c1c2ccccc2nnn1COc1ccc(Cl)cc1Br	–	–	–	–	–	–
CC(C)c1csc(CN2CCCC(CNC(=O)c3cccc4ccccc34)C2)n1 (configuration not stated)	?	–	?	–	–	–
O=C(c1cccn(Cc2ccc(Cl)c(Cl)c2)c1=O)N1CCOCC1	–	?	–	–	?	–
SMILES	MCF10A rereplic	KB-3-1 cytotox	SW480 rereplic	HT1080-NT tox	KB-V1 MDR tox	HT1080 IDH1KD tx
Cc1csc(NC(=O)CSc2nnc(-c3ccoc3C)o2)n1	–	–	–	–	–	–
COc1ccc(NS(=O)(=O)Cc2ccccc2)cc1OC	–	–	–	–[9.24 µM]	–	–
CCCN1CCN(CCCNC(=O)c2cc3c(s2)-c2c(C)cccc2OC3)CC1	?	?	?	23µM	–	18µM
CCOC(=O)c1ccc(Nc2cc(C)nc(N3CCOCC3)n2)cc1	–	?	?	?	?	?
Cc1ccc(NC(=O)CSc2nnc(COc3ccccc3F)n2N)cc1S(=O)(=O)N1CCOCC1	?	?	?	–[9.24 µM]	–	–
COCCNC(=O)CSc1nnc(CCCN2C(=O)c3cccc4cccc(c34)C2=O)n1-c1ccccc1	–	–	–	–	–	–
O=C(NCc1ccc(OC(F)(F)F)cc1)c1cc(-c2ccccc2)nn1CC1CC(c2cccnc2)=NO1 (configuration not stated)	–	–	–	–	21µM	–
CC(=O)c1cnc2n(c1=O)CCS2	–	–	13µM	–	–	–
Cc1oc(-c2ccccc2Cl)nc1CSCC(=O)N1CCCC1	–	?	–	–	?	?
O=C1CN(C(=O)c2cc(Br)c(Br)s2)c2ccccc2N1	?	?	?	?	?	21µM
CSc1ncccc1C(=O)N1CCN(C(=O)c2ccccc2)CC1	–	–	–	–	?	–
CCCCn1nnnc1C(c1ccccc1)N1CCCN(Cc2ccc(F)cc2)CC1 (configuration not stated)	·	?	·	?	8.2µM	–
Cc1nc2cccnc2n1-c1cccc(C(=O)N2CCN(c3ccc(Cl)cc3)CC2)c1	·	12µM	·	·	–	·
CCOC(=O)C1=C(C)NC2=C(C(=O)CC(c3ccc(OC)c(OC)c3)C2)C1c1ccc(C)o1 (configuration not stated)	–	–	–	–	18µM	–
O=C(Cc1c(F)cccc1Cl)N1CCCC1	–	–	?	?	–	–
COc1ccc(C(=O)NCCNc2nc3c(C)cccc3cc2C#N)cc1OC	0.58µM	?	2.6µM	–	–	–
CC(C)=CCC/C(C)=C/COc1c2occc2cc2ccc(=O)oc12	–	–	–	–	–	–
COC(=O)[C@@]1(Cc2ccc(F)cc2)[C@H]2c3cc(C(=O)N(C)C)n(CCO)c3C[C@H]2CN1C(=O)c1ccccc1	·	–	·	–	–	–
Cc1ccc2c(c1)nnn2C1CCN(CC(=O)N(c2ccccc2)c2ccccc2)CC1	–	?	–	–	9.2µM	–
C=CCn1c(SCc2ccc(C#N)cc2)nnc1-c1ccccc1	–	–	–	–	9.2µM	–
CCC1(C)Cc2ccccc2-c2[nH]c(=S)[nH]c(=O)c21 (configuration not stated)	–	–	–	–	–	–
CC(=O)OCC(=O)C1CCC2C3CCC4=CC(=O)C=CC4(C)C3CCC12C (configuration not stated)	–	–	–	–	16µM	–
Cc1ccc(C)c(N2CCN(C(=O)Cn3ncc4ccsc4c3=O)CC2)c1	·	16µM	·	·	4.1µM	·
CC(C)c1ccc(OCCCCCN2CCOCC2)cc1	?	–	–	–	–	–
